Assay outcomes as filed in PubChem.
p53ts 39C kill: qHTS Screen for Compounds that Selectively Target Cancer Cells with p53 Mutations: Cytotoxicity of p53ts Cells at the Nonpermissive Temperature; H1299-p53A138V viability at 39C, ATP luminescence, 24 h; Potency, µM (top dose mostly 46.1 µM), without a hit: at the top dose activity change, negative = cell killing, usual class: cytotoxic; actives 1.5% (n = 130,000); note: % is set by controls: 0 for no effect and ±100 for the full control effect; nearly all actives have a fitted effect of over 55% in size
Peg3 imprint: qHTS Assay for Compounds that Induce Erasure of Genomic Imprints; mouse ES Peg3-LacZ reporter, beta-gal luminescence, 40 h; Potency, µM (doses to about 60.7 µM), inactives show at the highest dose activity change, positive = activation, hits mostly activators; actives 0.02% (n = 110,000)
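Imprint erasure is scored as LacZ activity from the silenced maternal Peg3 allele in feeder-free female ES cells cultured 40 h with LIF. Luminescence is normalized to in-plate negative controls and fitted to the Hill equation.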
p53ts 32C tox: qHTS Screen for Compounds that Selectively Target Cancer Cells with p53 Mutations: Cytotoxicity of p53ts Cells at the Permissive Temperature; H1299-p53A138V at 32C, ATP luminescence viability, 24 h; Potency, µM (top dose mostly 46.1 µM), inactives show at the top dose activity change, negative = cytotoxicity, hits mostly cytotoxic; actives 0.93% (n = 130,000);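 note: 0% = DMSO and -100% = full killing by reference compound; nearly all actives have a fitted effect of over 55% in size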
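ATP-content luminescence (ATPlite) read-out after 24 h compound exposure at 32C in H1299-p53A138V cells (600/well). Tested up to 46 uM. Normalized to DMSO (0%) and 100 uM tamoxifen (100% killing); Hill-fit AC50.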
IkB sig inh: IkB Signaling. actives 0.04% (n = 110,000). Potency, µM (series often up to 57.1 µM), for inactives: at the highest dose IkBa stabilization activation. ABC-DLBCL IkBa-CBG/CBR dual luciferase ratio, 4 h; response scale: scaled: untreated 0%, proteasome inhibitor 100%; active = well fitted curve in the direction sought with a large enough effect in the signal ratio, not every such curve was filed as active; inconclusive = small, poorly fitted or top-dose-only effect, or a change in a side signal; the % refers to the signal ratio;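 note: the direction sought is a rising ratio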
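Luminescence ratio of IκBα-fused green versus native red beetle luciferase in OCI-Ly3 cells, 4 h post-doxycycline with compound; red signal alone, scaled from basal (0%) to zero light (-100%), flagged nonspecific or cytotoxic effects.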
An asterisk follows results filed as active; ? = inconclusive; . = no result shown; [ ] = remark or other dose. Sampled rows, rich in hits. Any-hit rate of the full collection: about 1.8%. Unless noted, calls come from the whole dose curve; as a rule, active = well fitted curve in the direction sought with a large enough effect; inconclusive = small, poorly fitted or top-dose-only effect, or another doubt; inactive = no such curve, though single readings can be large; an effect the other way counts as inactive or inconclusive. Potency is the fitted concentration of half-maximal effect.

SMILES	p53ts 39C kill	Peg3 imprint	p53ts 32C tox	IkB sig inh
CC1CCN(c2ccc(-c3cccc(NS(=O)(=O)c4cccs4)c3)nn2)CC1	3.16µM*	-13.8%[10.9 µM]	10µM*	?
COc1cccc(NC(=O)CSc2nc3c([nH]c4ccccc43)c(=O)n2-c2cc(C)cc(C)c2)c1	-18.2%	20.7%[10.9 µM]	1.1%	1.4%
COc1cc2c(cc1O)CC[C@@H]1[C@@H]2CC[C@@]2(C)[C@H](O)CC[C@H]12	?	.	9.2%	?
O=C(Nc1cccc(O)c1)c1noc2c1CCc1ccccc1-2	2.51µM*	-54.5%[10.9 µM]	3.98µM*	?
Cc1oc2c(c1C(=O)Nc1cccc(Br)c1)C1=NCCN1C=N2	-16.4%	22.6%[10.9 µM]	5.9%	-2.1%
CCc1ccc(-n2c(SCc3cccc(F)c3)nc3[nH]ncc3c2=O)cc1	?	-8.4%[10.9 µM]	31.0%	-1.6%
Cc1cccc2c1-c1sc(C(=O)N3CCN(c4cccc(Cl)c4)CC3)cc1CO2	-16.0%	-5.9%[10.9 µM]	8.9%	?
CCN1CCN(c2cc(C)c3cc(NC(=O)c4cc(OC)cc(OC)c4)ccc3n2)CC1	2.51µM*	-12.0%[10.9 µM]	?	-5.1%
CCN1CCN(c2cc(C)c3cc(NC(=O)c4cc(OC)c(OC)c(OC)c4)ccc3n2)CC1	-30.0%	-8.4%[10.9 µM]	-8.2%	3.4%
CCn1cc(SCC(=O)NCc2ccc3c(c2)OCO3)c2ccccc21	5.01µM*	-90.1%	5.01µM*	?
CCc1ccc(-n2nc(C)c3c(C)cc(=O)n(CC(=O)N4CCCc5ccccc54)c32)cc1	-23.5%	-13.3%[10.9 µM]	-0.5%	?
CC1CCN(c2nc3ccc(C(=O)O)cc3s2)CC1	?	.	10µM*	.
Cc1ccc(CNC(=O)c2ccc(Cn3c(=O)c4ccccc4n(CC(=O)Nc4ccc(C)cc4C)c3=O)cc2)cc1	?	-24.3%[10.9 µM]	-16.3%	?
CCC(=O)Nc1ccc(NC(=O)c2ccccn2)cn1	?	-73.2%	?	?
COc1ccc(C)cc1S(=O)(=O)Nc1cccc(-c2ccc(N3CCC(C)CC3)nn2)c1	?	-5.7%[10.9 µM]	-11.7%	?
Cc1ccc2nc(-c3c[nH]c4ccccc34)c(Nc3ccccc3C)n2c1	6.1%	-8.6%[10.9 µM]	-0.9%	?
O=C1C(C=Nc2ccccc2O)=C(O)c2ccccc21	?	-75.3%	10µM*	?
COc1ccc(-n2ncc3c(NC4CCCC4)ncnc32)cc1	2µM*	-16.4%[10.9 µM]	5.01µM*	-0.8%
CC(C)c1ccc(NC(=O)c2csnn2)cc1	15.8µM*	-51.5%	12.6µM*	-2.0%
CCCOCc1cc(CN2CCN(c3cccc(Cl)c3)CC2)c(O)c2ncccc12	15.8µM*	9.3%[10.9 µM]	-6.5%	25.0%
O=C(Nc1ccc2c(c1)nc1n2CCN(C2CCCCC2)C1)c1ccco1	2.4%	-9.4%	-0.2%	0.3%
Cc1nc2sc(C(c3cccs3)N3CCOCC3)c(O)n2n1 (stereo not drawn)	?	-71.0%	12.6µM*	?
Cc1cccc2c1-c1sc(C(=O)NCCCN3CCN(c4ccccc4F)CC3)cc1CO2	15.8µM*	-18.9%[10.9 µM]	-3.7%	?
CCc1nnc(NC(=O)Nc2ccccc2OC)s1	-6.3%	-8.2%	13.2%	1.4%
COc1ccccc1OC[C@H](O)CN1CCN(CC(=O)Nc2c(C)cccc2C)CC1	10.7%	.	2.8%	2.0%
SMILES	p53ts 39C kill	Peg3 imprint	p53ts 32C tox	IkB sig inh
CN(C)c1ccc(CNC(=O)c2ccc(NC(=O)N3CCCCc4ccccc43)cc2)cc1	-16.4%	-17.1%[10.9 µM]	-5.3%	?
Cc1nc2cc(C(=O)O)ccc2n1-c1ccc(C(C)C)cc1	21.3%	6.7%[10.9 µM]	-1.1%	0.1%
CCCCCCCCCCCCC[N+](C)(C)Cc1ccccc1	12.6µM*	-39.6%	15.8µM*	.
Nc1ccc2nc(-c3ccc(Cl)cc3)[nH]c2c1	10µM*	-79.3%	12.6µM*	?
Cc1cc(C)c2c(NC(=O)c3ccccc3Cl)c(C(=O)NCc3ccc(Cl)cc3)sc2n1	2.51µM*	-9.7%[10.9 µM]	?	5.2%
CCOC(=O)c1c(C)oc2nc(C)nc(NCC3CCN(Cc4ccc(Cl)cc4)CC3)c12	-1.6%	-5.7%[10.9 µM]	1.9%	-3.9%
O=C(O)CCC(=O)c1cccc2ccccc12	4.2%	-2.9%	-8.7%	-2.7%
C=CCn1c(C)cc(C(=O)COc2ncnc3sccc23)c1C	7.94µM*	-20.9%	?	0.5%
CCOc1ccc(Sc2cc(C(=O)NCc3ccccc3Cl)c3ccccc3n2)cc1	-27.2%	-13.6%[10.9 µM]	-9.1%	?
C[N+](C)(C)CCC(=O)c1cccc2ccccc12	15.8µM*	-29.4%	12.6µM*	?
CCOc1ccc(CNC(=O)Nc2ccc3c(c2)N(C)C(=O)c2ccccc2S3)cc1	-29.5%	-9.7%[10.9 µM]	1.0%	-0.7%
COc1ccc(C)cc1NC(=O)N1CCN(c2cc(-c3noc(C)n3)ccc2C)CC1	-22.0%	-2.8%[10.9 µM]	-12.6%	2.9%
COc1cc(/C=N/NC(=O)c2cc(-c3ccccc3)n[nH]2)cc(OC)c1OC	-7.3%	.	-5.8%	.
CCOC(=O)c1cccc(NC(=O)c2ccc3c(Cl)c4c(nc3c2)CCC4)c1	0.794µM*	15.5%[10.9 µM]	?	18.0%
Cc1ccc(-n2c(SCC(=O)Nc3cc(C)on3)nc3c(c2=O)SC(C)C3)cc1 (stereo not drawn)	?	-44.7%	10µM*	-5.3%
CCOc1ccc(-c2nnc(-c3ccccc3)o2)cc1	-12.2%	.	?	.
COc1nc(C)ccc1-c1noc(-c2ccccn2)n1	10µM*	-75.6%	10µM*	-3.8%
Cc1ccc(CN(C(=O)COc2ccc(C(C)C)cc2)C2CCS(=O)(=O)C2)o1 (stereo not drawn)	-3.4%	14.1%[10.9 µM]	3.6%	2.0%
O=C(O)/C=C\C(=O)Nc1ccccn1	-0.5%[9.22 µM]	-14.5%[10.9 µM]	-7.2%[9.22 µM]	0.3%[11.4 µM]
COc1ccccc1N1CCN(Cc2cc(COC(C)C)c3cccnc3c2O)CC1	2.51µM*	-37.2%[10.9 µM]	?	?
CC(C)C(=O)NC(c1ccco1)c1ccc2cccnc2c1O (stereo not drawn)	3.98µM*	-31.1%	-18.7%	?
CC1CCC2C(=O)N3CCCC3C(=O)N2C1c1ccc(Br)cc1 (stereo not drawn)	-3.8%[9.22 µM]	.	-10.1%[9.22 µM]	.
CC(C)c1ccc2oc(-c3cc(NC(=O)c4cccnc4)ccc3Cl)nc2c1	?	-11.4%[10.9 µM]	20µM*	?
CC1(NC[C@@H](O)COc2cccc3[nH]ccc23)CCC(C(C)(C)NC(=O)CBr)CC1 (stereo partly drawn)	.	.	.	18.5%
COc1ccccc1-c1noc(-c2ccncc2)n1	?	-81.4%	?	4.7%
SMILES	p53ts 39C kill	Peg3 imprint	p53ts 32C tox	IkB sig inh
CCCC(=O)N1c2ccccc2-c2nnc(SC)nc2OC1c1sccc1C (stereo not drawn)	2.7%	-14.2%[10.9 µM]	55.0%	?
Cc1ccc(NC(=O)N2CCc3ccccc32)cc1	5.01µM*	.	4.47µM*	.
COc1ccc(CCNC(=O)c2cc(=O)[nH]c3ccc(S(=O)(=O)N4CCCCC4C)cc23)cc1OC (stereo not drawn)	11.5%	-6.6%[10.9 µM]	17.9%	2.3%
CCc1ccc(S(=O)(=O)Nc2ccc3c(c2)n(C)c(=O)c(=O)n3C)cc1	-20.8%	-13.1%[10.9 µM]	-11.8%	0.1%
Cc1ccc(-c2nc(CNC(=O)Nc3ccccc3)c(C)o2)cc1	?	-6.3%[10.9 µM]	-4.3%	?
COc1ccc(-c2nnc(SCC(=O)NCc3ccccc3)nc2-c2ccc(OC)c(OC)c2)cc1OC	-19.2%	-22.6%[10.9 µM]	-0.4%	-0.4%
